Assay results reported in PubChem BioAssay (NCATS).
Records with an inconclusive call do not appear. The source made the active and inactive calls. Calls come from the whole dose curve; as a rule, active = well fitted curve in the direction sought with a large enough effect; inconclusive = small, poorly fitted or top-dose-only effect, or another doubt; inactive = no such curve, though single readings can be large; an effect the other way counts as inactive or inconclusive.

How the values were obtained:
[1] = NS1 protein of Zika virus - qHTS assay to identify small molecule inhibitors in human HEK 293 cells (AID 1347053); note: nearly all actives have a fitted effect of over 55% in size
Method in brief: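 Compound-treated (1 h pre-infection) HEK 293 cells infected with ZIKV MR766, MOI = 0.5; after 24 h at 37 C, NS1 read by TR-FRET; data normalized to uninfected and infected controls.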

[2] = qHTS of pediatric cancer cell lines to identify multiple opportunities for drug repurposing: Primary screen for TC32 cells (AID 1347089); note: nearly all actives have a fitted effect of over 60% in size
Method in brief: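 qHTS, TC32, 48 h drug treatment, CellTiter-Glo luminescence as a proxy for metabolically active cells; primary top concentration 46 µM (MIPE 11-pt, NPC 8-pt); confirmatory 11-pt.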

[3] = qHTS of pediatric cancer cell lines to identify multiple opportunities for drug repurposing: Primary screen for DAOY cells (AID 1347090); note: nearly all actives have a fitted effect of over 55% in size
Method in brief: (§1)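 Viability measured as metabolically active cells via CellTiter-Glo luminescence following 48 hours of compound exposure, 11-point dilutions in confirmatory testing. 500-1,000 cells/well plated 5 hours before dosing; controls were DMSO and 2.3 µM bortezomib.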

[4] = qHTS of pediatric cancer cell lines to identify multiple opportunities for drug repurposing: Primary screen for BT-37 cells (AID 1347094)
Method in brief: (§2)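 500-1,000 cells/well; 5 h pre-incubation 37 °C/5% CO2; compound pinned; 48 h; CellTiter-Glo, 15 min RT; luminescence. MIPE 11-pt from 0.78 nM, NPC 8-pt from 0.59 nM final. Bortezomib 2.3 µM final as positive control.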

[5] = qHTS of pediatric cancer cell lines to identify multiple opportunities for drug repurposing: Primary screen for NB-EBc1 cells (AID 1347095)
Method in brief: as §2

[6] = qHTS of pediatric cancer cell lines to identify multiple opportunities for drug repurposing: Primary screen for SJ-GBM2 cells (AID 1347091)
Method in brief: as §1

[7] = qHTS of pediatric cancer cell lines to identify multiple opportunities for drug repurposing: Primary screen for SK-N-MC cells (AID 1347093)
Method in brief: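 Metabolically active cells were quantified by ATP-dependent luminescence (CellTiter-Glo, 15 min at room temperature) following 48 h treatment. Cells had been plated at 500-1,000 per well and settled for 5 h beforehand.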

[8] = qHTS of pediatric cancer cell lines to identify multiple opportunities for drug repurposing: Primary screen for U-2 OS cells (AID 1347096); note: nearly all actives have a fitted effect of over 50% in size
Method in brief: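 Viability after 48 h compound treatment at 37C, 500-1,000 cells/well, read as ATP luminescence with CellTiter-Glo. Primary screens used 11-point (MIPE, 0.78 nM-46 µM) or 8-point (NPC, 0.59 nM-46 µM) final concentrations; follow-up screens used 11-point dilutions.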

[9] = qHTS of pediatric cancer cell lines to identify multiple opportunities for drug repurposing: Primary screen for Saos-2 cells (AID 1347097); note: nearly all actives have a fitted effect of over 40% in size
Method in brief: as §2

[10] = qHTS of pediatric cancer cell lines to identify multiple opportunities for drug repurposing: Primary screen for SK-N-SH cells (AID 1347098); note: nearly all actives have a fitted effect of over 65% in size
Method in brief: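 Cells (500-1,000/well) rested 5 h, then received compounds for 48 h; metabolically active cells were measured by CellTiter-Glo luminescence. Final concentrations spanned up to 46 µM (MIPE, 11-point) or 0.59 nM-46 µM (NPC, 8-point) in primary screens, 11-point in follow-ups.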

[11] = qHTS of pediatric cancer cell lines to identify multiple opportunities for drug repurposing: Primary screen for A673 cells (AID 1347092); note: nearly all actives have a fitted effect of over 45% in size
Method in brief: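 Luminescence from CellTiter-Glo, taken after 15 min at room temperature, served as the proxy for metabolically active cells following 48 h treatment. Both potency and efficacy were taken from curves fitted to the titration data.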

Measured: Potency
Potency is the fitted concentration of half-maximal effect.

COc1ccc(CCN(C)CCCOc2ccc(S(=O)(=O)c3[nH]c4ccccc4c3C(C)C)cc2)cc1OC
inactive: [1] | [2] | [3]
active: [4] 19.3 µM | [5] 20.9 µM

C[C@@H]1O[C@@H](O[C@H]2CC[C@@]3(C)[C@H](CC[C@@H]4[C@H]3C[C@@H](O)[C@]3(C)[C@@H](C5=CC(=O)OC5)CC[C@]43O)C2)C[C@H](O)[C@@H]1O[C@H]1C[C@H](O)[C@H](O[C@H]2C[C@H](O)[C@@H](O)[C@@H](C)O2)[C@H](C)O1 (stereo in doubt)
active: [1] 0.136 µM | [2] 0.38 µM | [3] 0.27 µM | [6] 0.121 µM | [7] 0.108 µM | [4] 0.112 µM | [5] 0.303 µM | [8] 0.34 µM | [9] 0.679 µM | [10] 0.555 µM

Cc1ccccc1-n1c(Cn2nc(-c3cccc(O)c3)c3c(N)ncnc32)nc2cccc(C)c2c1=O
inactive: [1] | [2]
active: [3] 1.18 µM | [6] 0.0166 µM | [11] 0.0047 µM | [7] 0.0418 µM | [4] 0.0544 µM | [5] 0.0743 µM | [9] 0.059 µM

CC[C@]1(O)C[C@H]2CN(CCC3=c4ccccc4=N[C]3[C@@](C(=O)OC)(c3cc4c(cc3OC)N(C)[C@H]3[C@@](O)(C(N)=O)[C@H](O)[C@]5(CC)C=CCN6CC[C@]43[C@@H]65)C2)C1
active: [1] 1.66 µM | [2] 0.0587 µM | [3] 0.469 µM | [6] 0.001 µM | [11] 0.0148 µM | [7] 0.0235 µM | [4] 0.122 µM | [5] 0.0296 µM | [9] 0.148 µM

CCC[C@H](Nc1nc(-c2ccc(NC(=O)NCC)c(OC)c2)ncc1C)c1cccnc1
active: [1] 0.0093 µM | [2] 0.093 µM | [6] 0.0105 µM | [11] 0.0187 µM | [7] 0.0118 µM | [4] 0.0137 µM | [5] 0.0066 µM

N#CC1(c2cccc(C(=O)Nc3cc(Oc4ccc5nc(NC(=O)C6CC6)sc5n4)ccc3F)c2Cl)CC1
inactive: [2] | [6]
active: [1] 2.35 µM

OC[C@H]1O[C@@H](O[C@H]2[C@@H](O)[C@@](O)(CO)O[C@@H]2CO)[C@H](O)[C@@H](O)[C@@H]1O
not listed: [8] | [10]
inactive: all other assays above

Cc1ccc(NC(=O)Nc2cc(C(F)(F)F)ccc2F)cc1Nc1ccc2c(c1)NC(=O)C2=Cc1ccc[nH]1
active: [3] 14.8 µM | [6] 10.5 µM | [4] 24.3 µM | [5] 11.8 µM | [8] 23.5 µM | [9] 20.9 µM | [10] 30.4 µM
inactive: [1] | [2]

CC(=O)OCC(=O)[C@@]12OC(C)(C)O[C@H]1C[C@H]1[C@@H]3C[C@H](F)C4=CC(=O)C=C[C@]4(C)[C@@]3(F)[C@@H](O)C[C@@]12C
not listed: [3] | [7] | [9]
inactive: all other assays above

O=C(Nc1ccc(OC(F)(F)F)cc1)c1sccc1NCc1ccnc2ccccc12
active: [7] 26.4 µM | [9] 18.7 µM
not listed: [3] | [4] | [11]
inactive: all other assays above

CNC1CCC(N(Cc2cccc(-c3ccncc3)c2)C(=O)c2sc3ccccc3c2Cl)CC1 (configuration not stated)
inactive: [2] | [3] | [8]
active: [1] 9.35 µM | [6] 23.5 µM | [11] 14.8 µM | [7] 23.5 µM | [4] 24.3 µM | [5] 26.4 µM | [9] 26.4 µM

Cn1cc(-c2ccc3nnc(Sc4ccc5ncccc5c4)n3n2)cn1
active: [3] 11.8 µM | [6] 0.0118 µM
inactive: [1] | [2] | [4] | [5] | [10]

Fc1ccc(C(c2ccc(F)cc2)N2CCN(CC=Cc3ccccc3)CC2)cc1
inactive: [1] | [2] | [3] | [4] | [8] | [10]

COc1cc([C@@H]2c3cc4c(cc3[C@@H](O[C@@H]3O[C@@H]5CO[C@@H](C)O[C@@H]5[C@H](O)[C@@H]3O)[C@H]3COC(=O)[C@H]23)OCO4)cc(OC)c1O
active: [1] 1.18 µM | [2] 1.04 µM | [3] 1.48 µM | [6] 0.59 µM | [7] 0.469 µM | [4] 0.485 µM | [5] 0.187 µM | [9] 3.32 µM

Cc1cc2nc3c(=O)[nH]c(=O)nc-3n(CC(O)C(O)C(O)CO)c2cc1C (configuration not stated)
active: [7] 29.6 µM
not listed: [10] | [11]
inactive: all other assays above

CCCCC(F)(F)[C@@]1(O)CC[C@H]2[C@H](CC(=O)[C@@H]2CCCCCCC(=O)O)O1
not listed: [10]
inactive: all other assays above

CCC(=C(c1ccc(O)cc1)c1ccc(OCCNC)cc1)c1ccccc1
active: [11] 37.2 µM | [9] 18.7 µM | [10] 34.1 µM
inactive: [1]

Cc1cc(-c2ncc(CC(=O)Nc3ccc(-c4cnccn4)cn3)cc2C)ccn1
inactive: [1] | [6] | [8]
active: [7] 16.6 µM

Cc1nn(Cc2ccccc2Cl)c(C)c1CN(C)CC(O)COc1ccc(Cl)cc1 (configuration not stated)
inactive: [1] | [8] | [9]
active: [6] 20.9 µM | [7] 1.87 µM | [10] 24.1 µM

COc1cc2nc(-c3cc(F)ccc3O)nc(N[C@@H]3CNC[C@@H]3C(C)(C)O)c2cc1OC
active: [1] 9.35 µM | [6] 23.5 µM | [11] 7.43 µM | [4] 27.3 µM | [9] 9.35 µM | [10] 30.4 µM

CN1CC(=O)N2C(Cc3c([nH]c4ccccc34)[C@H]2c2ccc3c(c2)OCO3)C1=O (some centres not stated)
not listed: [1] | [9] | [10]
inactive: all other assays above

C[C@]12C=CC(=O)C=C1CC[C@@H]1[C@@H]2[C@@H](O)C[C@@]2(C)[C@@H]1CC[C@]2(O)C(=O)CO
inactive: [1] | [3] | [9]
active: [7] 29.6 µM | [5] 14.8 µM

C[C@@H]1[C@H](O)[C@@H](C)C=CC=CC=CC=CC=CC=CC=C[C@H](O[C@@H]2O[C@H](C)[C@H](O)[C@H](N)[C@@H]2O)C[C@@H]2O[C@](O)(C[C@@H](O)C[C@@H](O)[C@H](O)CC[C@@H](O)C[C@@H](O)CC(=O)O[C@H]1C)C[C@H](O)[C@@H]2C(=O)O
active: [11] 0.148 µM | [7] 0.118 µM
not listed: [2] | [5] | [10]
inactive: all other assays above

CC(C)(C)c1nc(-c2cccc(NS(=O)(=O)c3c(F)cccc3F)c2F)c(-c2ccnc(N)n2)s1
active: [3] 18.7 µM | [7] 0.59 µM
not listed: [1] | [8] | [11]
inactive: all other assays above

O=C(CCCN1CCN(c2ccc(F)cc2)CC1)NC1c2ccccc2CSc2ccccc21 (configuration not stated)
inactive: [1]
active: [3] 14.8 µM | [11] 11.8 µM | [7] 20.9 µM

CC(C)=CCCC(C)=CCCC(C)=CCCC(C)=CCCC(C)=CCCC(C)=CCCC(C)=CCCC(C)=CCCC(C)=CCO
not listed: [1] | [8] | [10]
inactive: all other assays above

Cc1[nH]c(C=C2C(=O)Nc3ccc(S(=O)(=O)N(C)c4cccc(Cl)c4)cc32)c(C)c1C(=O)N1CCN(C)CC1
inactive: [1]
active: [3] 23.5 µM | [6] 2.09 µM | [11] 23.5 µM | [7] 11.8 µM | [4] 24.3 µM | [5] 14.8 µM | [8] 18.7 µM | [9] 18.7 µM | [10] 30.4 µM

C[C@@H]1CC=CC=CC=CC=C[C@@H](O[C@@H]2O[C@H](C)[C@@H](O)[C@H](N)[C@H]2O)C[C@@H]2O[C@](O)(C[C@@H](O)C[C@@H]3O[C@@H]3C=CC(=O)O1)C[C@H](O)[C@@H]2C(=O)O
inactive: [2] | [6] | [8] | [9] | [10]
active: [3] 7.43 µM | [7] 8.33 µM

CC1CCN(c2cc(N3CCN(C)CC3)ccc2NC(=O)c2cc(C#N)c[nH]2)CC1
inactive: [1] | [3] | [11] | [7] | [4] | [8]
active: [10] 21.5 µM

CC(O)=C(C#N)C(=O)Nc1ccc(C(F)(F)F)cc1
inactive: [8]
active: [1] 13.2 µM | [11] 18.7 µM | [7] 4.69 µM | [5] 4.18 µM

CN[C@@H]1CN(c2ccc3c(=O)c(C(=O)O)cn(-c4nccs4)c3n2)C[C@@H]1OC
active: [2] 12.8 µM | [3] 8.12 µM | [6] 1.15 µM | [11] 8.12 µM | [7] 1.29 µM | [4] 3.35 µM | [5] 0.407 µM | [10] 9.37 µM
inactive: [9]

Cc1cc(OCCCS(C)(=O)=O)cc(C)c1-c1cccc(COc2ccc3c(c2)OC[C@H]3CC(=O)O)c1
active: [3] 18.7 µM | [6] 26.4 µM | [9] 33.2 µM
inactive: [2]

O=c1[nH]nc(OCCCc2ccc(Cl)cc2)c(NCc2cccnc2)c1Br
inactive: [1] | [10]
active: [6] 23.5 µM | [11] 9.35 µM | [7] 10.5 µM | [4] 21.7 µM | [8] 23.5 µM | [9] 26.4 µM

CC(C)c1onc(-c2c(Cl)cccc2Cl)c1COc1ccc(C=Cc2cccc(C(=O)O)c2)c(Cl)c1
inactive: [1] | [2] | [8] | [9]
active: [7] 16.6 µM

O=C1CN2Cc3c(ccc(Cl)c3Cl)N=C2N1
inactive: [1] | [2] | [8] | [9]
